Laboratory results as given in ChEMBL document CHEMBL3433997, “St. Jude Leishmania screening dataset” (2016).

What was measured:
Assay type in all cases: functional
[1] = target: Solute carrier family 2, facilitated glucose transporter member 1 (Homo sapiens) (UniProt P11166); assay: ST_JUDE_LEISH: Cytotoxicity at 2uM final concentration against transgenic Leishmania Mexicana promastigotes LmGLUT1 that are glucose transport deficient and complemented with the human glucose transporter GLUT1. Activity is measured by DNA content using SYBR green in vitro
[2] = target: Hexose transporter 1 (Plasmodium falciparum) (UniProt O97467); assay: ST_JUDE_LEISH: Cytotoxicity at 2uM final concentration against transgenic Leishmania Mexicana promastigotes LmPfHT that are glucose transport deficient and complemented with the Plasmodium falciparum hexose transporter. Activity is measured by DNA content using SYBR green in vitro
[3] = target: Glucose transporter (Leishmania mexicana) (UniProt O61059); assay: ST_JUDE_LEISH: Cytotoxicity at 2uM final concentration against transgenic Leishmania Mexicana promastigotes LmGT2 that are glucose transport deficient and complemented with the L. Mexicana glucose transporter 2. Activity is measured by DNA content using SYBR green in vitro

Sequence of Solute carrier family 2, facilitated glucose transporter member 1 (Homo sapiens) (P11166 whole entry): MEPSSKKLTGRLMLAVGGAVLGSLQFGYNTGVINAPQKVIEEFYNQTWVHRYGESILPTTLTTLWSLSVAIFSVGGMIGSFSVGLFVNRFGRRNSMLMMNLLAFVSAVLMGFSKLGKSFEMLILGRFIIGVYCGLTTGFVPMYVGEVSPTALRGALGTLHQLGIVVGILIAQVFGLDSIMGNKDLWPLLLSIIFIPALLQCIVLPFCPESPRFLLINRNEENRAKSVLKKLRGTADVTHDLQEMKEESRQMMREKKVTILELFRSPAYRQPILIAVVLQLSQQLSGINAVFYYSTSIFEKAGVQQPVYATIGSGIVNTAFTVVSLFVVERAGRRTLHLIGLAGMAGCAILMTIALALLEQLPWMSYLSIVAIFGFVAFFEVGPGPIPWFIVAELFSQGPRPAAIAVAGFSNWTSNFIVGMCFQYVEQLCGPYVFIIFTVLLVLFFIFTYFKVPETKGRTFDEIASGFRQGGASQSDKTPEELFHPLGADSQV

SMILES | inhibition [1] | inhibition [2] | inhibition [3]
CN1CCC(Oc2cc(CN3CC[C@H](NC(=O)c4ccc(Cl)c(Cl)c4)C3)ccc2I)C1 (stereo partly specified) | -0.57% | 0.84% | 2.33%
NCc1ccc(CNCc2cccc(-c3ccc(-c4nc5cc(C(F)(F)F)ccc5[nH]4)cc3)c2)cc1 | 2.92% | 1.34% | 0.8%
CC(C)(C)c1ccc(CN2CCC(NC(=O)c3ccc(-c4ccccc4Cl)s3)CC2)cc1 | 10.1% | 7.04% | 3.18%
COc1ccc(-c2cc(C(=O)N[C@@H](CC3CCCCC3)C(=O)NCCN3CCCCC3)ccc2O)cc1 | -0.43% | -0.56% | -0.35%
Fc1cc(Cl)ccc1Nc1ccnc2cc(I)ccc12 | 2.92% | 5.41% | 3.25%
CCn1c2c(c(=N)c3ccccc31)CCC2 | -0.78% | -2.72% | -1.61%
CC(C)NCc1cc(Nc2ccnc3cc(Cl)ccc23)ccc1O | 0.05% | 1.48% | 1.69%
CC(=O)Nc1ccc(C(=O)Nc2ccc(-c3csc(-c4nc5ccccc5[nH]4)c3)cc2)cn1 | 1.44% | 1.57% | 0.75%
Oc1ccc(CC2CCCN(c3nc(NCCCOc4ccccc4-c4ccccc4)nc(N4CCNCC4)n3)C2)cc1 (stereo unspecified) | -0.74% | -1.72% | -1.02%
CN1CCN(CC(=O)Nc2ccc(-c3cccc(-c4nc5cc(C(F)(F)F)ccc5[nH]4)c3)cc2)CC1 | 0.66% | 1.68% | -1.43%
COc1ccc(C(=C(C)CC(C)C(=O)O)c2ccccc2)cc1 (stereo unspecified) | -0.12% | -0.23% | 0.28%
CN1CCC(OC(=O)c2cc3cc(-c4ccccc4)ccc3n2S(=O)(=O)c2ccccc2)CC1 | 1.64% | 0.71% | 3.61%
